Screening data: PubChem BioAssay, National Center for Advancing Translational Sciences (NCATS)
Hits are enriched below; roughly 2.6% of the tested compounds scored in any of these assays.
pS6 MEF inh – reduces mTORC1 signaling in Tsc2 and p53 null MEF cells; Tsc2-/- p53-/- MEF, phospho-rpS6 immunofluorescence/PI, 24 h; Potency, µM (top dose mostly 38.3 µM), for inactives: at the highest dose activity change, negative = inhibition, hits mostly inhibitors; hit rate 0.78% among 44,000;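 note: potency is the fitted concentration of half-maximal effect; plate controls were DMSO for no effect and rapamycin for full effect; nearly all actives have a fitted effect of over 50% in size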
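Tsc2-/-, p53-/- mouse embryonic fibroblasts (empty-vector line) exposed to compound 24 hrs at 37 C, fixed, immunostained for phospho-rpS6 and counterstained with propidium iodide. Acumen laser scanning gives % positive cells from Alexa 488/PI ratio, thresholded using 7.5 nM rapamycin; PI count gives viability.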
PMP22 txn – PMP22 gene transcription modulation | S16 Pmp22-F2sN Schwann cells, FLuc/NLuc coincidence luminescence, 24 h | Potency, µM (highest dose often 57.5 µM), inactives show at the top dose activity change, negative = inhibition, hits mostly inhibitors | hit rate 2% among 43,000 | AID 1508649; active = clear falling dose curves in both reporters; inconclusive = both reporters move, but less clearly or upward; inactive = either reporter flat; the % is the NLuc reporter signal; note: potency is the fitted concentration of half-maximal effect; % is set by controls: 0 for no effect and ±100 for the full control effect
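Transcriptional readout in edited S16(c9) cells: two luciferases reported from the Pmp22 locus, measured in turn after 24 h compound incubation.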
S16 viability – S16 Schwann cell cytotoxicity. S16 Pmp22-F2sN Schwann cells viability, CellTiter-Glo, 24 h. Potency, µM (doses to about 57.5 µM), without a hit: at the highest dose activity change, negative = cytotoxicity, usual class: cytotoxic. hit rate 0.48% among 43,000. AID 1508642; note: potency is the fitted concentration of half-maximal effect; % is set by controls: 0 for no effect and ±100 for the full control effect; nearly all actives have a fitted effect of over 65% in size
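S16 Pmp22-F2sN Schwann cells (500-1,000/well) in phenol-red-free DMEM with 10% FBS received 23 nL compound by pin tool for 24 h at 37 °C. Viability was then read as CellTiter-Glo luminescence after 15 min at room temperature.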
OvCa metastasis – blocks SKOV3ip1 adhesion and invasion in omental model | SKOV3ip1-GFP adhesion/invasion on 3D omental model, fluorescence | Potency, µM (titrated, usually from 45.8 µM), for the others: top-dose activity change, negative = inhibition, hits mostly inhibitors | hit rate 0.1% among 46,000 | AID 1963576;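 note: potency is the fitted concentration of half-maximal effect; plate controls were DMSO wells for no effect and tomatine positive control wells for full effect; nearly all actives have a fitted effect of over 65% in size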
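A 3D layer of primary human omental fibroblasts, mesothelial cells, fibronectin and collagen I, grown 48 hr, received SKOV3ip1-GFP cells in serum-free medium plus compounds at 0.36-46 umol/L. After 2 hr RT and 16 hr 37 C, fixed adherent GFP cells were counted; normalized to DMSO and tomatine.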
NLuc saturating – inhibits NanoLuc at saturating substrate, PMP22 counter-screen; shares compounds with PMP22 txn; Secreted NLuc enzyme (filtered S16 cell medium), Nano-Glo luminescence; Potency, µM (top dose mostly 57.5 µM), for inactives: top-dose activity change, negative = inhibition, usual class: inhibitors; hit rate 4% among 690; AID 1508638; note: potency is the fitted concentration of half-maximal effect; % is set by controls: 0 for no effect and ±100 for the full control effect
NLuc Km counter – NanoLuc inhibition at Km substrate, PMP22 artifact check; shares compounds with PMP22 txn; secreted NLuc enzyme, coelenterazine luminescence, Km conditions; Potency, µM (titrated, usually from 57.5 µM), inactives show at the top dose activity change, negative = inhibition, usual class: inhibitors; hit rate 5% among 690; note: potency is the fitted concentration of half-maximal effect; % is set by controls: 0 for no effect and ±100 for the full control effect
FLuc counter – inhibits firefly luciferase, PMP22 counter-screen | shares compounds with PMP22 txn | purified P. pyralis FLuc, luminescence, 10 min | Potency, µM (top dose mostly 57.5 µM), for inactives: top-dose activity, negative = inhibition, hits mostly inhibitors | 690 tested, under 10 active | AID 1508640; note: % of control where 0% means no effect
Target sequence (P08659 whole entry, looked up): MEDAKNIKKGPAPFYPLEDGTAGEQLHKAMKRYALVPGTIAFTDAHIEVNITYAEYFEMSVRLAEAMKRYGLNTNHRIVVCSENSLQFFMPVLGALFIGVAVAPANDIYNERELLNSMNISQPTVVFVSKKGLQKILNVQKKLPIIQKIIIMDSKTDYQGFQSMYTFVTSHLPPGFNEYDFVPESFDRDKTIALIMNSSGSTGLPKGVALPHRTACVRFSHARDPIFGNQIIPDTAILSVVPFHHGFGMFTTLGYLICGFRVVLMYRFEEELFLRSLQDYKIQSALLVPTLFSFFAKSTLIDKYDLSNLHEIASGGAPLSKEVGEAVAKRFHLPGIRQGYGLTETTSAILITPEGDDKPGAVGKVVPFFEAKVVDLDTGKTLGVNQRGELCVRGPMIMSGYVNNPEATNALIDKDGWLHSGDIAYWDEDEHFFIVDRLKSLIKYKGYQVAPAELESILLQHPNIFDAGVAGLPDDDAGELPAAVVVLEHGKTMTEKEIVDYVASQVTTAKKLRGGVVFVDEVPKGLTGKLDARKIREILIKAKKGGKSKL
S16 F2sN tox cnf – confirmation of cytotoxicity in S16 Pmp22-F2sN Schwann cells (luciferase reporters placed in the Pmp22 gene); shares compounds with PMP22 txn; S16 Schwann cells viability, CellTiter-Glo ATP luminescence, 24 h; Potency, µM (doses to about 57.5 µM), for the others: at the highest dose activity change, negative = viability loss, actives largely listed as cytotoxic; hit rate 7% among 690; note: potency is the fitted concentration of half-maximal effect; % is set by controls: 0 for no effect and ±100 for the full control effect
PMP22 txn conf – PMP22 transcription modulation, confirmatory; hit rate 22% among 690; Potency, µM (top dose mostly 57.5 µM), for inactives: at the highest dose activity change, negative = inhibition, usual class: inhibitors; S16 Schwann cells Pmp22-F2sN, dual luciferase, 24 h; shares compounds with PMP22 txn; active = clear falling dose curves in both reporters; inconclusive = both reporters move, but less clearly or upward; inactive = either reporter flat; the % is the FLuc reporter signal; note: potency is the fitted concentration of half-maximal effect
PMP22 prot conf – rat PMP22 protein level modulation, confirmatory; 95 tested, under 10 active; Potency, µM (doses to about 27.9 µM), without a hit: at the top dose activity change, negative = inhibition, hits mostly inhibitors; shares compounds with PMP22 txn; S16 Schwann cells Pmp22-HiBiT, luminescence, 48 h
Target sequence (P25094 whole entry, looked up): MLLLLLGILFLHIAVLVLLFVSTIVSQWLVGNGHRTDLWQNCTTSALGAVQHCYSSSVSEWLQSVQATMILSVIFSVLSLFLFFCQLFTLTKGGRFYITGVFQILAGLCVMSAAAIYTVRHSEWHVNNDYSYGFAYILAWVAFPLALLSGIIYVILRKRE
Numbers without * were called inactive; i = inactive; u = inconclusive; x = no result shown. Unless noted, calls come from the whole dose curve; as a rule, active = well fitted curve in the direction sought with a large enough effect; inconclusive = small, poorly fitted or top-dose-only effect, or another doubt; inactive = no such curve, though single readings can be large; an effect the other way counts as inactive or inconclusive.

SMILES	pS6 MEF inh	PMP22 txn	S16 viability	OvCa metastasis	NLuc saturating	NLuc Km counter	FLuc counter	S16 F2sN tox cnf	PMP22 txn conf	others
CN(C)CCC=C1c2ccccc2COc2ccc(CC(=O)O)cc21	x	x	x	1%	x	x	x	x	x
Cc1ccc(C)c(NC(=O)Cn2c(=O)n(Cc3ccco3)c(=O)c3ccc(C(=O)NC4CCCC4)cc32)c1	u	u	2%	-2%	x	x	x	x	x
Cc1ccc2cc(CN(C(=O)c3cccc(Cl)c3)c3ccccc3)c(=O)[nH]c2c1	-7%	-7%	1%	0%	x	x	x	x	x
O=C(NCc1ccc(Cl)cc1)C(=O)Nc1cccc(Br)c1	-4%	16µM*	-17%	i	-7%	0%	4%	u	u
COc1ccc(-c2c(C)nn3c(N4CCN(c5ccccc5)CC4)cc(C)nc23)cc1OC	-13%	17µM*	-13%	0%	u	u	-4%	-16%	u
Cc1ccc(CNC(=O)c2nc(S(=O)(=O)Cc3ccc(C)cc3)ncc2Cl)cc1	-11%	10µM*	u	-9%	-1%	-2%	-4%	-53%	17µM*	PMP22 prot conf=14%
COc1c(Cl)cc(Cl)cc1/C=C(\C#N)c1nc2ccccc2[nH]1	-9%	11µM*	u	i	u	u	6%	-19%	u
O=C1C2=C(Nc3ccccc3SC2c2ccc(Cl)c(Cl)c2)c2ccccc21 (stereo not drawn)	-8%	u	u	-25%	x	x	x	x	x
CCCCn1c(=O)n(Cc2ccccc2F)c(=O)c2[nH]c(Cc3ccc(NC(C)=O)cc3)nc21	x	x	x	-22%	x	x	x	x	x
O=C(CSc1nc2c([nH]c3ccccc32)c(=O)n1-c1cccc(Cl)c1)c1ccccc1	-4%	14µM*	5%	i	-2%	1%	-3%	-15%	12µM*	PMP22 prot conf=u
CN[C@H]1[C@@H](O)[C@@H]2O[C@@H]3O[C@H](C)CC(=O)[C@]3(O)O[C@@H]2[C@@H](NC)[C@H]1O	x	x	x	-26%	x	x	x	x	x
CC[C@@H](C)[C@H](NC(=O)[C@H](CC1CCCCC1)NC(=O)c1ccno1)C(=O)N1CCC2(CCc3ccccc32)CC1	x	x	x	-32%	x	x	x	x	x
CC(C)NC(=O)c1ccc(-n2c(-c3ccccc3)cc3c2CCCC3)cc1	u	14µM*	u	1%	-2%	-3%	-1%	u	-23%
COc1ccc(N2CCN(S(=O)(=O)CCNC(=O)Cc3ccc(-c4ccccc4)cc3)CC2)cc1	-6%	10µM*	11%	i	-9%	2%	-18%	-18%	-12%
O=S(=O)(c1ccc(-c2csc(=Nc3ccc(OC(F)(F)Cl)cc3)n2CCCO)cc1)N1CCCC1	u	15µM*	u	u	0%	-2%	-10%	22µM*	19µM*
COc1ccc(Cn2c(SCC(N)=O)nc3c(sc4ccccc43)c2=O)cc1	-6%	12µM*	u	i	-6%	-2%	10%	27µM*	u
CCOC(=O)c1cc2c(=O)n3ccccc3nc2n(Cc2ccco2)c1=NC(=O)c1cc(C)cc(C)c1	-3%	5.6µM*	u	3%	u	u	2%	u	4.6µM*	PMP22 prot conf=u
COc1ccc(Br)c2c1-c1nc(NC(=O)c3cccc(C)c3)sc1C2	-3%	11µM*	-3%	i	u	-19%	-13%	3%	u	PMP22 prot conf=33%
CC(C)OCCCNC(=O)c1ccc(-n2c(-c3ccccc3)cc3c2CCCC3)cc1	0%	13µM*	-5%	i	-2%	-2%	4%	5%	u
CN(C)CCOc1cc(-c2cn[nH]c2)ccc1NC(=O)C1COc2ccccc2O1 (stereo not drawn)	x	x	x	17%	x	x	x	x	x
Cc1ccc(S(=O)(=O)N2CCN(Cc3noc(CCC(=O)N4CCCCC4)n3)CC2)c(C)c1	-11%	u	-22%	-4%	0%	3%	3%	-13%	-16%
Cc1ccc(S(=O)(=O)C(CNS(=O)(=O)c2ccc(F)c(C(F)(F)F)c2)c2ccco2)cc1 (stereo not drawn)	u	14µM*	u	5%	-1%	u	4%	-1%	-12%
CC(=O)OCC(=O)[C@@]12N=C(C)O[C@H]1C[C@H]1[C@@H]3CCC4=CC(=O)C=C[C@]4(C)[C@@H]3[C@@H](O)C[C@@]12C	x	x	x	17%	x	x	x	x	x
COc1ccc(C2CC(=O)c3c([nH]c(C(=O)OC4CCC(C)CC4)c3C)C2)cc1OC (stereo not drawn)	0%	5%	-1%	2%	x	x	x	x	x
N#CC1=C2SCN(C3CCCCC3)CN2C(=O)CC1c1c(F)cccc1Cl (stereo not drawn)	-1%	9.5µM*	-2%	1%	11µM*	7.7µM*	-11%	2%	-18%
SMILES	pS6 MEF inh	PMP22 txn	S16 viability	OvCa metastasis	NLuc saturating	NLuc Km counter	FLuc counter	S16 F2sN tox cnf	PMP22 txn conf	others
Cc1nn(-c2ccccc2)c2c1N(CCCC(=O)NCc1ccccc1)C(=O)CS2	-4%	u	u	i	x	x	x	x	x
O=C(Cn1c(=O)n(Cc2ccc3c(c2)OCO3)c(=O)c2ccc(C(=O)NC3CCCCC3)cc21)Nc1ccccc1F	u	u	-2%	4%	x	x	x	x	x
COCc1cc(C)nc2sc(C(=O)Nc3ccc(C(C)=O)cc3)c(N)c12	-9%	u	0%	3%	x	x	x	x	x
Cc1ccnc(NC(c2ccccc2F)c2ccc3cccnc3c2O)c1 (stereo not drawn)	u	u	u	i	x	x	x	x	x
CCCCCN(CCC12CC3CC(CC(C3)C1)C2)C(=O)NCCCc1ccncc1	x	x	x	6%	x	x	x	x	x
O=C(CSc1nc2nccnc2c(=O)n1CCc1c[nH]c2ccccc12)Nc1ccc(F)cc1	6%	7µM*	12%	21%	u	u	-14%	7%	-40%
